This is an account of results in the supplement of paper PMC6555819.

The first assay concerns FXR:RXRa (NR concentration 270 nM, RXRa partner concentration 90 nM). The assay can be described thus: PBM binding z-score (relative to random genomic background probes); higher = stronger binding; sequences stand for … in GC…GCGATTGACAGCGTAGAATGAAGG
In short, it runs like this: (§1)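 Random background probes are the reference for binding z-scores. These scores derive from regression-normalized fluorescence on custom Agilent 4×180K protein-binding microarrays incubated 1 h with ligand-free nuclear receptor dimers. Binding was detected with antibodies against each partner (one per run).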
Sequence TCTTGTAGATGAATAGAGGTTAAGAAAGTGCGCT came in with a PBM binding z-score of 1.46.

AGAATTAGGTTACCAAAGATCAGGGAAACGCTTG registered a PBM binding z-score of 0.207.

ATCTCTAAGTAAAGTTCAGTGAAAGATCGATAGA displayed a PBM binding z-score of 1.27.

On to AATAGAGGGTCACTAGGCCAGAGTAGGTACGAAT, for which the PBM binding z-score worked out at 4.62.

Turning to AGAACGAGGGCACGCTGATTTGATAGCAGAGTAG, the PBM binding z-score was found to be 0.707.

GGAACGAGGGCAAGTTGATGGCAGAGTTTGATGG came in with a PBM binding z-score of 0.782.

For CCTAGTTGGTCAATGTCACACACGCTATAGGTAC, the PBM binding z-score was found to be 0.436.

For the sequence TCATTTAGGTAATACAGGTGAAAGTCGGCATCTA, the PBM binding z-score came out at 1.6.

The sequence CCTTACGGGTTACTGACAGGTTATAGCATTTGGA gave a PBM binding z-score of 0.701.

The sequence ACTATTCGTTGACTTAGGGCAACCGATACGACGC yielded a PBM binding z-score of 0.425.

ACCTCTAGGTAAGACTCAGTTCAGTGAAGAACGC returned a PBM binding z-score of -0.0705.

For CGTCCAAGGTCAATGCTAGGTCAGTGAAAGCATT, the PBM binding z-score amounted to 6.67.

In turn, ACTATTAGTTGAGACGAGGGCAACCGCTAGGTTG registered a PBM binding z-score of 0.861.

Turning to TCTTGTAGATCAAAAGAGGTTAAGAAAGTGCGCT, the PBM binding z-score worked out at 0.748.

Take CGAACGAGGGCATGAGTTGAGAGCAAATGCCGAT: the PBM binding z-score was 0.636.

In the case of GCTATTAGTTGAAAGGGCAACCAAATGATTCTCG, the PBM binding z-score was 0.334.

In the case of CAAACTAGGTCAAAGGTCAAAGGCGAGCCAACCA, the PBM binding z-score was determined as 8.49.

For the sequence GCTTGTAGATCAACGTTAAGAAAGACTAAGCTAA, the PBM binding z-score was -0.519.

The next assay concerns LXRa:RXRa (NR concentration 270 nM, RXRa partner concentration 90 nM). Described as above. An outline of the steps:
as §1
The sequence ATATGTAGGTTAGCTGTGGTCATTCAGACTAGGC returned a PBM binding z-score of 1.93.

Take TCTCGGAGGACACGAAAGGTCAGCGCTCGACATC: the PBM binding z-score came out at 4.26.

Regarding TCCTGTAGATCAAAGGTTAAGAAAGCCGAAGCCT, the PBM binding z-score stood at 2.18.

TCTAGTTGGTCGAAGGTCACACACTCGAAATGCG: the PBM binding z-score turned out to be 3.2.

With TCATATAGGTAAAGGTGAAAGTCGAACGATATGA, the PBM binding z-score was 1.27.

With TAGCCTAGGTCATTCATGGGCCAGTATAGAAAGC, the PBM binding z-score was 3.5.

Sequence AGAATGAGCTTATACGTAGATCAGGGAAGAAAGT displayed a PBM binding z-score of -0.491.

In turn, GCGACTGGGGCAAAGCAGGTTACCATAAGGTTGG returned a PBM binding z-score of 0.088.

As to ACTAGTTTGTCAGCTGAGGTCACACACAATTCGG, the PBM binding z-score stood at 3.38.

For ATACCAAGGTGTTCGTGAGGTCGTTGATACTAAC, the PBM binding z-score was 2.11.

Sequence CCAGACAGGTGAAAGGTAAGTCAGTCTGGTACGC registered a PBM binding z-score of 0.575.

AGAATGAGGTTATACGTATATCAGGGAAGAAAGT yielded a PBM binding z-score of 2.1.

On to GCTATTAGTTGAAAGGGCTACCGAATGATTCTCG, for which the PBM binding z-score is -0.291.

As for CCTACTGGGCCAAAGGTCATTGTTTCCAATGCTC, the PBM binding z-score stood at 5.08.

GCTAGCAGGCCATTTGGGTCTCTCAATGACGGGC yielded a PBM binding z-score of -0.541.

Take TCGAGTAGGTTAGTTGGGGCATTCAGCCAACATA: the PBM binding z-score is -0.106.

Turning to AATACAGGGCCACTAGGCCAGAGTAGGTACGAAT, the PBM binding z-score was -0.349.

Consider ATACGTAGGTTAGCTGGGGTCATTCAGACTAGGC, for which the PBM binding z-score worked out at 5.91.

As to GCTAGTTGGCCAGTAAAAGGTCACACACCGGTCG, the PBM binding z-score was 4.16.

TGTCAAAGTTCAGAGGTAACGTAAGTATCCACAC yielded a PBM binding z-score of 4.37.

On to ATCTCTAGGTCAGACTCAGTTCAGTGAAGAACGC, for which the PBM binding z-score was 3.65.

TCACATAGGTAAAAGGTGAAAGTCGGTGTGGTAA displayed a PBM binding z-score of 1.56.

In turn, TCTTGTAGATGAATAGAGGTTAAGAAAGTGCGCT gave a PBM binding z-score of 3.5.

In turn, AGAATTAGGTTACCAAAGATCAGGGAAACGCTTG had a PBM binding z-score of 4.78.

As for ATCTCTAAGTAAAGTTCAGTGAAAGATCGATAGA, the PBM binding z-score came to 1.99.

Sequence AATAGAGGGTCACTAGGCCAGAGTAGGTACGAAT showed a PBM binding z-score of 3.5.

Sequence AGAACGAGGGCACGCTGATTTGATAGCAGAGTAG registered a PBM binding z-score of 0.541.

As to GGAACGAGGGCAAGTTGATGGCAGAGTTTGATGG, the PBM binding z-score was found to be 0.592.

CCTAGTTGGTCAATGTCACACACGCTATAGGTAC: the PBM binding z-score came to 0.678.

In turn, TCATTTAGGTAATACAGGTGAAAGTCGGCATCTA gave a PBM binding z-score of 1.41.

For the sequence CCTTACGGGTTACTGACAGGTTATAGCATTTGGA, the PBM binding z-score is 2.51.

In turn, ACTATTCGTTGACTTAGGGCAACCGATACGACGC returned a PBM binding z-score of 0.382.

Sequence ACCTCTAGGTAAGACTCAGTTCAGTGAAGAACGC returned a PBM binding z-score of -0.143.

CGTCCAAGGTCAATGCTAGGTCAGTGAAAGCATT registered a PBM binding z-score of 5.72.

ACTATTAGTTGAGACGAGGGCAACCGCTAGGTTG came in with a PBM binding z-score of 0.155.

Sequence TCTTGTAGATCAAAAGAGGTTAAGAAAGTGCGCT returned a PBM binding z-score of 3.35.

Consider CGAACGAGGGCATGAGTTGAGAGCAAATGCCGAT, for which the PBM binding z-score is 0.355.

GCTATTAGTTGAAAGGGCAACCAAATGATTCTCG returned a PBM binding z-score of 0.735.

CAAACTAGGTCAAAGGTCAAAGGCGAGCCAACCA: the PBM binding z-score was 7.21.

Regarding GCTTGTAGATCAACGTTAAGAAAGACTAAGCTAA, the PBM binding z-score was -0.395.

The test system of another assay is LXRa homodimer (NR concentration 270 nM). The description is as above. An outline of the steps: as §1
ATATGTAGGTTAGCTGTGGTCATTCAGACTAGGC returned a PBM binding z-score of 0.212.

With TCTCGGAGGACACGAAAGGTCAGCGCTCGACATC, the PBM binding z-score is 2.8.

Turning to TCCTGTAGATCAAAGGTTAAGAAAGCCGAAGCCT, the PBM binding z-score was -0.208.

In turn, TCTAGTTGGTCGAAGGTCACACACTCGAAATGCG gave a PBM binding z-score of 1.24.

In turn, TCATATAGGTAAAGGTGAAAGTCGAACGATATGA came in with a PBM binding z-score of -0.00869.

In the case of TAGCCTAGGTCATTCATGGGCCAGTATAGAAAGC, the PBM binding z-score amounted to 0.512.

The sequence AGAATGAGCTTATACGTAGATCAGGGAAGAAAGT yielded a PBM binding z-score of -0.371.

In turn, GCGACTGGGGCAAAGCAGGTTACCATAAGGTTGG had a PBM binding z-score of -0.593.

In turn, ACTAGTTTGTCAGCTGAGGTCACACACAATTCGG gave a PBM binding z-score of 2.38.

ATACCAAGGTGTTCGTGAGGTCGTTGATACTAAC returned a PBM binding z-score of 1.19.

In the case of CCAGACAGGTGAAAGGTAAGTCAGTCTGGTACGC, the PBM binding z-score is -0.142.

For AGAATGAGGTTATACGTATATCAGGGAAGAAAGT, the PBM binding z-score came to 0.245.

GCTATTAGTTGAAAGGGCTACCGAATGATTCTCG: the PBM binding z-score is -0.117.

The sequence CCTACTGGGCCAAAGGTCATTGTTTCCAATGCTC showed a PBM binding z-score of 4.83.

In turn, GCTAGCAGGCCATTTGGGTCTCTCAATGACGGGC gave a PBM binding z-score of -0.417.

The sequence TCGAGTAGGTTAGTTGGGGCATTCAGCCAACATA had a PBM binding z-score of -0.363.

As to AATACAGGGCCACTAGGCCAGAGTAGGTACGAAT, the PBM binding z-score was -0.323.

ATACGTAGGTTAGCTGGGGTCATTCAGACTAGGC returned a PBM binding z-score of 2.24.

GCTAGTTGGCCAGTAAAAGGTCACACACCGGTCG: the PBM binding z-score was 3.87.

On to TGTCAAAGTTCAGAGGTAACGTAAGTATCCACAC, for which the PBM binding z-score worked out at 1.55.

ATCTCTAGGTCAGACTCAGTTCAGTGAAGAACGC: the PBM binding z-score was found to be 3.15.

As for TCACATAGGTAAAAGGTGAAAGTCGGTGTGGTAA, the PBM binding z-score stood at 0.139.

In turn, TCTTGTAGATGAATAGAGGTTAAGAAAGTGCGCT gave a PBM binding z-score of 0.638.

Sequence AGAATTAGGTTACCAAAGATCAGGGAAACGCTTG displayed a PBM binding z-score of 0.162.

ATCTCTAAGTAAAGTTCAGTGAAAGATCGATAGA gave a PBM binding z-score of 1.87.

AATAGAGGGTCACTAGGCCAGAGTAGGTACGAAT returned a PBM binding z-score of 0.324.

In turn, AGAACGAGGGCACGCTGATTTGATAGCAGAGTAG had a PBM binding z-score of -0.464.

As for GGAACGAGGGCAAGTTGATGGCAGAGTTTGATGG, the PBM binding z-score is -0.0865.

Sequence CCTAGTTGGTCAATGTCACACACGCTATAGGTAC returned a PBM binding z-score of 0.613.

TCATTTAGGTAATACAGGTGAAAGTCGGCATCTA came in with a PBM binding z-score of 0.774.

CCTTACGGGTTACTGACAGGTTATAGCATTTGGA: the PBM binding z-score came out at 0.282.

For ACTATTCGTTGACTTAGGGCAACCGATACGACGC, the PBM binding z-score came to 0.669.

In the case of ACCTCTAGGTAAGACTCAGTTCAGTGAAGAACGC, the PBM binding z-score was -0.072.

Sequence CGTCCAAGGTCAATGCTAGGTCAGTGAAAGCATT displayed a PBM binding z-score of 2.67.

With ACTATTAGTTGAGACGAGGGCAACCGCTAGGTTG, the PBM binding z-score is -0.0789.

For the sequence TCTTGTAGATCAAAAGAGGTTAAGAAAGTGCGCT, the PBM binding z-score is -0.0772.

For the sequence CGAACGAGGGCATGAGTTGAGAGCAAATGCCGAT, the PBM binding z-score was -0.664.

GCTATTAGTTGAAAGGGCAACCAAATGATTCTCG gave a PBM binding z-score of 0.214.

Sequence CAAACTAGGTCAAAGGTCAAAGGCGAGCCAACCA returned a PBM binding z-score of 4.91.

Take GCTTGTAGATCAACGTTAAGAAAGACTAAGCTAA: the PBM binding z-score was -0.371.
